Test systems include EKVX NSCLC; SN12C renal; UO-31 renal; TK-10 renal; ACHN renal; CAKI-1 renal; A498 renal; CCRF-CEM leukemia; MOLT-4 leukemia; SR leukemia.
Test in all cases: NCI-60 one-dose screen, 48 h (100 = growth as untreated, 0 = no growth, -100 = all killed)
What all share (conditions): 10 µM

Compounds without any hit were thinned out: in the full panel of roughly 83,000, 20% have a hit.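 A percent growth of 40 corresponds to 60% growth inhibition; 0 means no net growth; -100 means all cells died. Active threshold: below 10.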 Unmarked numbers belong to inactive results. The source made the active and inactive calls.

For the molecule `O=C(NC(Cc1ccc(O)cc1)C(=O)N=Nc1c(O)[nH]c2ccccc12)c1ccccc1` (stereo not given), the growth in the assay with EKVX NSCLC is 97.3%; in the assay on SN12C renal it was 97.6%; in the assay with UO-31 renal it was 74.9%; with TK-10 renal it was 97.7%; in the assay with ACHN renal it was 114%; in the assay with CAKI-1 renal it was 98.9%. Further, the growth in the assay with A498 renal was 109%; in the assay on CCRF-CEM leukemia, 89.6%; in the assay on MOLT-4 leukemia it was 92.1%; in the assay on SR leukemia it was 92.7%.
Take `NC(=O)SCC(=O)Nc1ccc(S(N)(=O)=O)cc1`: the growth in the assay with EKVX NSCLC was 112%; in the assay with SN12C renal, 95.6%; with UO-31 renal, 86.4%; in the assay on TK-10 renal it was 106%; in the assay on ACHN renal, 112%; with CAKI-1 renal, 104%. Also, the growth is 100% in the assay with A498 renal, 106% in the assay with CCRF-CEM leukemia, 113% with MOLT-4 leukemia and 110% with SR leukemia.
As for `COc1cccc(C2C3=C(COC3=O)N(CCO)c3cc(OC)ccc32)c1` (stereo not given), the growth was 40.5% in the assay with EKVX NSCLC; 27% in the assay on SN12C renal; 50.4% in the assay with UO-31 renal; 51.8% in the assay on TK-10 renal; 31.9% in the assay with ACHN renal; 36.7% in the assay with CAKI-1 renal. Also, the growth in the assay on A498 renal is -6.88% (active); in the assay on CCRF-CEM leukemia, 15%; with MOLT-4 leukemia, 19%; in the assay with SR leukemia, 22.3%.
Consider `Nc1ccn(C2CC(O)C(CO)O2)c(=O)n1` (stereo not given), for which the growth is 102% in the assay with EKVX NSCLC; 108% in the assay with SN12C renal; 96.4% in the assay with UO-31 renal; 148% with TK-10 renal; 104% in the assay with ACHN renal; 99.4% with CAKI-1 renal. Moreover, the growth is 124% in the assay on A498 renal, 116% in the assay on CCRF-CEM leukemia, 104% with MOLT-4 leukemia and 92.7% with SR leukemia.
In the case of `Nc1ncn(C2OC(CO)C(O)C2O)c(=O)n1` (stereo not given), the growth was 44.9% in the assay on EKVX NSCLC; 17.4% with SN12C renal; 0.167% (active) in the assay with UO-31 renal; 4.79% (active) with TK-10 renal; -21.7% (active) in the assay on ACHN renal; -2.03% (active) in the assay on CAKI-1 renal. Besides, the growth is 19% in the assay with A498 renal, -7.84% (active) in the assay on CCRF-CEM leukemia, 0.695% (active) with MOLT-4 leukemia and -1.52% (active) with SR leukemia.
With `COc1cc(/C=C2\Oc3cc(OCC(=O)c4ccccc4)ccc3C2=O)cc(OC)c1OC`, the growth in the assay on EKVX NSCLC was 108%; with SN12C renal, 109%; in the assay on UO-31 renal, 67.6%; in the assay with TK-10 renal, 151%; with ACHN renal it was 89.6%; with CAKI-1 renal, 119%. For the same molecule, the growth is 105% in the assay on A498 renal, 73.2% with CCRF-CEM leukemia and 91% in the assay on MOLT-4 leukemia.
On to `O=c1c2ccccc2nc(SCCN2CCCCC2)n1CCc1ccccc1`, for which the growth with EKVX NSCLC was 70.7%; in the assay with SN12C renal it was 81.5%; in the assay on UO-31 renal, 57.2%; in the assay on TK-10 renal it was 97.2%; in the assay with ACHN renal it was 102%; in the assay on CAKI-1 renal, 73.9%. For the same molecule, the growth in the assay with A498 renal was 83.1%.
Take `CCN1CCC2(CC1)OC(c1ccccc1)C(c1ccccc1)O2` (stereo not given): the growth in the assay with EKVX NSCLC is 107%; in the assay with SN12C renal, 110%; with UO-31 renal it was 87.2%; with TK-10 renal, 103%; in the assay on ACHN renal, 109%; in the assay with CAKI-1 renal it was 111%. For the same molecule, the growth is 98.9% in the assay on A498 renal, 91.7% in the assay on CCRF-CEM leukemia, 96.5% in the assay on MOLT-4 leukemia and 96.9% in the assay on SR leukemia.
As for `COc1ccc(-c2nc3ncccn3c2-c2nnc(-c3ccsc3C)o2)cc1`, the growth with EKVX NSCLC was 94.5%; in the assay on SN12C renal, 87.7%; in the assay on UO-31 renal it was 73.8%; in the assay on TK-10 renal it was 96.7%; in the assay on ACHN renal, 72.3%; in the assay with CAKI-1 renal, 82.9%. For the same molecule, the growth in the assay on A498 renal is 99.4%; in the assay on CCRF-CEM leukemia, 90.1%; in the assay on MOLT-4 leukemia it was 97%; in the assay with SR leukemia, 83.4%.
In the case of `COc1cc(NC(=O)CSc2nc3ccccc3c(=O)n2CCc2ccccc2)cc(OC)c1OC`, the growth in the assay with EKVX NSCLC was 65.3%; with SN12C renal, 25.9%; with UO-31 renal, -63.2% (active); in the assay with TK-10 renal it was -2.38% (active); with ACHN renal, -41.6% (active); in the assay on CAKI-1 renal it was 45.4%. Further, in the assay on A498 renal, the growth was -21.8% (active).
On to `CCN(CC)CCOc1nc2ccc(OC)cc2c2c1-c1ccc(OC)cc1C2=O`, for which the growth in the assay with EKVX NSCLC is 25.2%; with SN12C renal it was 29.3%; in the assay on UO-31 renal it was -44.4% (active); in the assay with TK-10 renal it was 8.74% (active); with ACHN renal, -93% (active); in the assay on CAKI-1 renal it was -4.67% (active). The growth was 25.4% in the assay on A498 renal, 5.22% (active) with CCRF-CEM leukemia and 3.68% (active) in the assay with MOLT-4 leukemia.
As to `O=C(Nc1ccncc1)C(=O)c1cn(S(=O)(=O)c2cccc(Cl)c2)c2ccccc12`, the growth in the assay on EKVX NSCLC was 52.3%; in the assay on SN12C renal, 75.5%; with UO-31 renal it was 57.7%; with TK-10 renal, 87.6%; in the assay with ACHN renal it was 82.8%; in the assay on CAKI-1 renal it was 63.8%. The growth in the assay with A498 renal was 69.4%; with CCRF-CEM leukemia, 72.4%; in the assay with MOLT-4 leukemia, 53.1%.
Consider `CCCN(CCC)CCC(O)c1cc2c(c3ccccc13)CCCC2` (stereo not given), for which the growth was 87.9% with EKVX NSCLC; 82% in the assay on SN12C renal; 71.4% with UO-31 renal; 101% in the assay on TK-10 renal; 86.9% in the assay on ACHN renal; 96.1% in the assay on CAKI-1 renal. Moreover, the growth was 74.4% in the assay with A498 renal, 93.8% with CCRF-CEM leukemia, 92.9% with MOLT-4 leukemia and 75.3% in the assay on SR leukemia.
`c1ccc2c(c1)oc1c3c(ccc12)NCCC3`: the growth in the assay on EKVX NSCLC was 59.5%; in the assay on SN12C renal it was 87.4%; in the assay on UO-31 renal, 65.9%; in the assay on TK-10 renal, 135%; in the assay on ACHN renal, 101%; with CAKI-1 renal, 97.4%. The growth is 77.3% in the assay on A498 renal, 96% in the assay with CCRF-CEM leukemia and 97.5% in the assay on MOLT-4 leukemia.

The values above are taken from PubChem BioAssay (NCI).
